Laboratory results from PubChem BioAssay (Tox21).
Results filed as inconclusive are left out. Active and inactive are the calls of the source. Unless noted, calls come from the whole dose curve; as a rule, active = well fitted curve in the direction sought with a large enough effect in the repeat runs; inconclusive = weak or mixed curves; inactive = no such curve, though single readings can be large; an effect the other way counts as inactive or inconclusive.

Columns and labels:
[1] = qHTS assay to identify small molecule agonists of the vitamin D receptor (VDR) signaling pathway - cell viability counter screen (AID 743224); note: series mostly up to about 63 µM; nearly all actives have a fitted effect of over 50% in size
Outline: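 Plated VDR-bla cells (4 h, 37C) received compound, incubated 16 h, then LiveBLAzer substrate 2 h RT; CellTiter-Glo added afterwards, luminescence read at 30 min.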

[2] = qHTS assay to identify small molecule antagonists of the vitamin D receptor (VDR) signaling pathway - cell viability counter screen (AID 743225); note: nearly all actives have a fitted effect of over 50% in size
Outline: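 HEK293T VDR-bla; cpd + 1a,25-(OH)2D3 3 nM final, 16 h 37C/5% CO2; B/G FRET substrate 2 h RT; then CellTiter-Glo 30 min RT, luminescence.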

[3] = qHTS assay to identify small molecule agonists of the NFkB signaling pathway - cell viability counter screen (AID 1159515; calls by dose curve; note: series mostly up to about 61 µM; nearly all actives have a fitted effect of over 55% in size)
Outline: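 Using the same wells as the NFkB reporter read, ME-180 NFkB-bla cells given compounds for 5 hr were assessed for viability via CellTiter-Glo, with luminescence taken after a 30 min room-temperature incubation.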

[4] = qHTS assay to identify small molecule agonists of the endoplasmic reticulum stress response signaling pathway (AID 1159516; active = well fitted activation curve with a large enough effect in the signal ratio in the repeat runs, not every such curve was filed as active; the % refers to the signal ratio)
Outline: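 An ESRE-bla HeLa cell assay: compounds were pin-transferred from DMSO onto overnight-plated cells and left 5 hr at 37 C. Substrate was then loaded for 2 hr at room temperature before reading fluorescence at 460 nm and 530 nm.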

[5] = qHTS assay to identify small molecule agonists of the endoplasmic reticulum stress response signaling pathway - cell viability counter screen (AID 1159517; calls by dose curve;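 note: HeLa cells carrying an ER stress response element beta-lactamase reporter; series mostly up to about 61 µM; nearly all actives have a fitted effect of over 50% in size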)
Outline: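 ESRE-bla HeLa cells, 1,500 per well, seeded overnight then treated with compounds for 5 hr at 37 C. After the beta-lactamase read, viability in the same wells is measured by CellTiter-Glo luminescence after 30 min at room temperature.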

[6] = qHTS assay to identify small molecule antagonists of the retinoid-related orphan receptor gamma (ROR-gamma) signaling pathway - cell viability counter screen (AID 1159520); note: nearly all actives have a fitted effect of over 50% in size
Outline: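 Tet-on ROR gamma CHO cells were given compounds for 2 hr, then doxycycline hyclate at 1 uM final, and incubated 16 hr at 37 C. Viability was measured as ATP content by CellTiter-Glo luminescence.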

[7] = target: Nuclear receptor ROR-gamma (Homo sapiens) (UniProt P51449); experiment: qHTS assay to identify small molecule antagonists of the retinoid-related orphan receptor gamma (ROR-gamma) signaling pathway (AID 1159521)
Outline: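 Cells were plated, rested 4 h at 37 C, exposed to compounds for 2 h, then given 1 uM final doxycycline hyclate to induce RORγ expression. After 16 h, ONE-Glo luminescence from the ROR response element reporter was measured.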

[8] = qHTS assay to identify small molecule agonists of the AP-1 signaling pathway (AID 1159526; calls by dose curve)
[9] = target: Retinoic acid receptor RXR-alpha (Homo sapiens) (UniProt P19793); experiment: qHTS assay to identify small molecule agonists of the RXR signaling pathway (AID 1159527; calls by dose curve; note: nearly all actives have a fitted effect of over 35% in size)
Sequence of Retinoic acid receptor RXR-alpha (Homo sapiens) (P19793 whole entry, looked up): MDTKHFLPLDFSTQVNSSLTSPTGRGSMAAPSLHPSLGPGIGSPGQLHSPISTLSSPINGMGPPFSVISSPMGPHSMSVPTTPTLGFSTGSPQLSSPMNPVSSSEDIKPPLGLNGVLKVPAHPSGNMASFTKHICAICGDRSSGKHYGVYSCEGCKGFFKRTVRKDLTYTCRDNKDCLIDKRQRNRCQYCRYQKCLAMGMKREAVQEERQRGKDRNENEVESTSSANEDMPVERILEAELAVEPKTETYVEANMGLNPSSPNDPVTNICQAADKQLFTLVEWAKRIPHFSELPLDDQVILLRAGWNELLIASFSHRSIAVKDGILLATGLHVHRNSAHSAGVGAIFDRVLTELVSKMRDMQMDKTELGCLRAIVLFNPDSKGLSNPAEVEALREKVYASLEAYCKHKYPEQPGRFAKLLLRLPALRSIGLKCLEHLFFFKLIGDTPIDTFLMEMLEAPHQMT
Outline: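 Cells plated at 2,000/well, rested 5 hr at 37 C, pin-dosed with DMSO compound solutions, incubated 16 hr, then loaded with B/G FRET substrate for 2 hr at RT before dual-emission fluorescence reading.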

[10] = qHTS assay to identify small molecule agonists of the RXR signaling pathway - cell viability counter screen (AID 1159529)
Outline: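 Steps: seed RXR-alpha-UAS-bla HEK 293T cells in assay medium containing 2% charcoal-stripped FBS; incubate 5 hr; add compounds in DMSO; incubate 16 hr at 37 C; after the bla read, add CellTiter-Glo and read luminescence at 30 min.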

[11] = qHTS assay to identify small molecule antagonists of the retinoid acid receptor (RAR) signaling pathway - cell viability counter screen (AID 1159551); note: nearly all actives have a fitted effect of over 35% in size
Outline: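 Retinol-stimulated (1 uM final) C3RL4 cells, compound 6 h, 37 C; readout CellTiter-Glo luminescence (ATP) after 30 min RT incubation.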

[12] = qHTS assay to identify small molecule antagonists of the retinoic acid receptor (RAR) signaling pathway (AID 1159552; note: nearly all actives have a fitted effect of over 50% in size)
Outline: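 Retinol at 1 uM final stimulated RARE-luciferase expression in C3RL4 cells exposed to test compounds for 6 hr at 37 C. Reduced luminescence, read 30 min after detection reagent, indicated pathway antagonism.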

[13] = qHTS assay to identify small molecule agonists of the retinoic acid receptor (RAR) signaling pathway (AID 1159553)
Outline: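 Reporter readout comes from luciferase under RARE control in C3RL4 cells; compound exposure lasts 6 hr at 37 C in 5% CO2, and luminescence is recorded following a 30 min room-temperature incubation with reagent.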

[14] = qHTS assay to identify small molecule agonists of the AP-1 signaling pathway - cell viability counter screen (AID 1159525; calls by dose curve; note: nearly all actives have a fitted effect of over 55% in size)
Outline: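 AP-1-bla ME-180 cells in Opti-MEM with 0.5% dialyzed FBS, compound exposure 5 h at 37 C in 15-point titration. Viability read in the same wells as ATP content by CellTiter-Glo luminescence, normalised to tetra-n-octylammonium bromide and DMSO controls.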

Measured: Potency

O=[N+]([O-])C(CO)(CO)CO
not listed: [14]
inactive: all other assays above

CCOC(=O)C1OC1c1ccccc1 (centres undefined)
not listed: [4]
inactive: all other assays above

Cc1cc(Cc2ccc(N)c(C)c2)ccc1N
not listed: [9]
inactive: all other assays above
